Records with an inconclusive call do not appear. Values without a mark were called inactive. Calls of active or inactive are those of the source. Unless noted, calls come from the whole dose curve; as a rule, active = well fitted curve in the direction sought with a large enough effect in the repeat runs; inconclusive = weak or mixed curves; inactive = no such curve, though single readings can be large; an effect the other way counts as inactive or inconclusive.

Assay [1] in a line: qHTS assay to identify aromatase inhibitors - cell viability counter screen (AID 743084).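 Note: cells stimulated with testosterone during compound exposure; nearly all actives have a fitted effect of over 55% in size.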
Assay [2] concerns the target Aryl hydrocarbon receptor (Homo sapiens) (UniProt P35869). Description: qHTS assay to identify small molecule that activate the aryl hydrocarbon receptor (AhR) signaling pathway (AID 743085).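 For activation: HG2L7.5c1 human HepG2 liver cells with stably integrated DRE-driven firefly reporter; series mostly up to about 70 µM.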 Note: nearly all actives have a fitted effect of over 15% in size. Note: potency is the fitted concentration of half-maximal effect. An outline of the steps:
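Compounds were tested in HepG2 hepatocellular carcinoma cells harbouring a stably integrated luciferase gene under control of 20 DREs. Increased reporter signal after 24 h treatment at 37C was taken as AhR activation.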
(In qHTS, concentration-response curves come from the screen itself.)

Assay [3] is described as follows: qHTS assay to identify small molecule that activate the aryl hydrocarbon receptor (AhR) signaling pathway - cell viability counter screen (AID 743086).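 Note: HepG2 liver cells carrying the AhR DRE luciferase reporter; series mostly up to about 70 µM; nearly all actives have a fitted effect of over 45% in size.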 An outline of the steps: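 HepG2-AhR-luc (HG2L7.5c1) cells, 4000/well, were preincubated 5 h at 37C, exposed to compound in qHTS format for 24 hr at 37C, then given CellTiter-Fluor for 30 min; viability was read as fluorescence in the reporter wells.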

The target of assay [4] is Peroxisome proliferator-activated receptor gamma (Homo sapiens) (UniProt P37231). Kind of assay: qHTS assay to identify small molecule agonists of the peroxisome proliferator-activated receptor gamma (PPARg) signaling pathway (AID 743094; active = well fitted activation curve with a large enough effect in the signal ratio in the repeat runs, not every such curve was filed as active; the % refers to the signal ratio). The method, boiled down: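 Agonist activity was taken from a beta-lactamase reporter (FRET substrate, 1 h at room temperature) in HEK293H cells carrying a PPARg UAS-bla construct. Compounds in DMSO were incubated 17 h at 37C after a 5 h cell pre-incubation.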

The target is the same in assay [5]. Description: qHTS assay to identify small molecule antagonists of the peroxisome proliferator-activated receptor gamma (PPARg) signaling pathway (AID 743191; calls by dose curve; note: series mostly up to about 63 µM; nearly all actives have a fitted effect of over 30% in size). An outline of the steps: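 GeneBLAzer PPARg UAS-bla HEK293H cells carrying a UAS-driven beta-lactamase reporter were plated at 3000 cells/well, preincubated 5 h at 37C, then given compound for 17 h at 37C; LiveBLAzer B/G FRET substrate was read after 1 h at room temperature.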

Assay [6] is described as follows: qHTS assay to identify small molecule antagonists of the peroxisome proliferator-activated receptor gamma (PPARg) signaling pathway - cell viability counter screen (AID 743194). Note: nearly all actives have a fitted effect of over 55% in size. An outline of the steps:
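PPARg-UAS-bla HEK293H cells were plated, rested 5 h at 37 C, then treated with compounds plus rosiglitazone (50 nM final) for 17 h at 37 C; viability was then read by CellTiter-Glo luminescence after 30 min at room temperature.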

Assay [7] is described as follows: qHTS assay for small molecule agonists of the antioxidant response element (ARE) signaling pathway - cell viability counter screen (AID 743203; calls by dose curve; note: nearly all actives have a fitted effect of over 55% in size). An outline of the steps:
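Viability counter screen: CellTiter-Glo luminescence, read after 30 min at room temperature, in ARE-bla HepG2 wells. Compound exposure lasted 16 h at 37C/5% CO2, following a 5 h pre-incubation of the cells after plating.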

A short description of assay [8]: qHTS assay for small molecule activators of the heat shock response signaling pathway - cell viability counter screen (AID 743209). Note: nearly all actives have a fitted effect of over 50% in size. The method, boiled down:
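Cytotoxicity counter screen run in the same wells as the heat-shock bla reporter assay: HeLa HSE-bla cells, 5 h compound exposure at 37 C, viability read by CellTiter-Glo luminescence.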

The nature of assay [9]: qHTS assay to identify small molecule agonists of the peroxisome proliferator-activated receptor delta (PPARd) signaling pathway - cell viability counter screen (AID 743211). Note: nearly all actives have a fitted effect of over 55% in size. An outline of the steps:
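Counter screen for cytotoxicity run in parallel with the PPARd reporter screen. Beta-lactamase reporter HEK293H cells exposed to compounds 17 h; ATP-based CellTiter-Glo luminescence quantified viability.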

Assay [10] deals with Bile acid receptor (Homo sapiens) (UniProt Q96RI1). Kind of assay: qHTS assay to identify small molecule antagonists of the farnesoid-X-receptor (FXR) signaling pathway (AID 743217; active = well fitted inhibition curve with a large enough effect in the signal ratio in the repeat runs, not every such curve was filed as active; the % refers to the signal ratio). The method, boiled down:
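Antagonist mode: chenodeoxycholic acid at 50 uM final stimulates a UAS-driven beta-lactamase reporter in HEK 293T FXR-bla cells during 16 h, 37C compound exposure. Read-out is FRET substrate fluorescence after 2 h at room temperature.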

Assay [11] can be described thus: qHTS assay to identify small molecule agonists of the farnesoid-X-receptor (FXR) signaling pathway - cell viability counter screen (AID 743218). Note: nearly all actives have a fitted effect of over 45% in size. An outline of the steps: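 Viability counter screen in the same wells: CellTiter-Glo luminescence, 30 min room-temperature incubation, measured after the beta-lactamase read. Cells were GeneBLAzer FXR-UAS-bla HEK 293T, compound-treated 16 h at 37C.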

The target of assay [12] is Bile acid receptor (Homo sapiens) (UniProt Q96RI1). Description: qHTS assay to identify small molecule agonists of the farnesoid-X-receptor (FXR) signaling pathway (AID 743220; active = well fitted activation curve with a large enough effect in the signal ratio in the repeat runs, not every such curve was filed as active; the % refers to the signal ratio). An outline of the steps: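 FXR-UAS-bla HEK 293T cells carrying a UAS-driven beta-lactamase reporter were plated for 5 h at 37C/5% CO2, then exposed to DMSO-dissolved Tox21 10K compounds for 16 h at 37C. A LiveBLAzer B/G FRET substrate was loaded for 2 h at room temperature before fluorescence reading.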

A short description of assay [13]: qHTS assay to identify small molecule antagonists of the farnesoid-X-receptor (FXR) signaling pathway - cell viability counter screen (AID 743221; active = well fitted cell-killing curve with a large enough effect in the repeat runs, not every such curve was filed as active; note: nearly all actives have a fitted effect of over 50% in size). An outline of the steps:
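Multiplexed counter screen: viability of FXR-bla HEK 293T cells under agonist stimulation by chenodeoxycholic acid (50 uM, final) and test compound for 16 h at 37 C, measured by CellTiter-Glo luminescence in the reporter wells.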

The target of assay [14] is Vitamin D3 receptor (Homo sapiens) (UniProt P11473). Kind of assay: qHTS assay to identify small molecule antagonists of the vitamin D receptor (VDR) signaling pathway (AID 743223; active = well fitted inhibition curve with a large enough effect in the signal ratio in the repeat runs, not every such curve was filed as active; the % refers to the signal ratio). An outline of the steps: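 Cells carrying a VDR-driven beta-lactamase reporter (VDR-bla) were co-treated with compound and 3 nM final 1alpha,25-dihydroxyvitamin D3 for 16 h at 37C; reporter activity was measured as FRET substrate fluorescence after 2 h at room temperature.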

Assay [15] is described as follows: qHTS assay for small molecule activators of the heat shock response signaling pathway (AID 743210; active = well fitted activation curve with a large enough effect in the signal ratio in the repeat runs, with a control signal flat, not every such curve was filed as active; the % refers to the signal ratio; note: series mostly up to about 63 µM). An outline of the steps:
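Heat shock element–beta-lactamase HeLa reporter cells; qHTS with compounds for 5 h at 37 C; detection by FRET substrate fluorescence after 2.5 h at RT.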

Assay [16] deals with Peroxisome proliferator-activated receptor delta (Homo sapiens) (UniProt Q03181). Description: qHTS assay to identify small molecule agonists of the peroxisome proliferator-activated receptor delta (PPARd) signaling pathway (AID 743212; calls by dose curve). The method, boiled down: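 Beta-lactamase reporter read by fluorescence (LiveBLAzer B/G FRET, 2 h, room temperature). Test agents, in DMSO, incubated at 37 C with PPARd-bla HEK293H cells.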

The target in assay [17] is Vitamin D3 receptor (Homo sapiens) (UniProt P11473). Description: qHTS assay to identify small molecule agonists of the vitamin D receptor (VDR) signaling pathway (AID 743222; calls by dose curve). The method, boiled down: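 Agonist mode, beta-lactamase reporter: fluorescence from LiveBLAzer B/G FRET substrate (2 h, room temperature) read after 16 h compound treatment at 37 C of VDR-bla cells, which were pre-incubated 4 h after seeding.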

The nature of assay [18]: qHTS assay for small molecule agonists of the antioxidant response element (ARE) signaling pathway (AID 743202; active = well fitted activation curve with a large enough effect in the signal ratio in the repeat runs, not every such curve was filed as active; the % refers to the signal ratio). An outline of the steps: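 Following a 16 h, 37 C exposure of reporter HepG2 cells (ARE-driven beta-lactamase, 2,000 cells/well) to compounds, FRET substrate was applied for 2 h at room temperature and fluorescence intensity recorded.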
For assay [19], the target named is Peroxisome proliferator-activated receptor delta (Homo sapiens) (UniProt Q03181). Description: qHTS assay to identify small molecule antagonists of the peroxisome proliferator-activated receptor delta (PPARd) signaling pathway (AID 743215; active = well fitted inhibition curve with a large enough effect in the signal ratio in the repeat runs, not every such curve was filed as active; the % refers to the signal ratio;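 note: cells stimulated with agonist L165041 at 300 nM final during compound exposure; series mostly up to about 62 µM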). An outline of the steps:
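Agonist L165041 (300 nM final) added with compound to PPARd-bla HEK293H UAS-bla reporter cells; 17 h incubation at 37 C. Read-out: LiveBLAzer FRET substrate, 2 h at room temperature, fluorescence intensity.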

Assay [20] is described as follows: qHTS assay to identify small molecule antagonists of the peroxisome proliferator-activated receptor delta (PPARd) signaling pathway - cell viability counter screen (AID 743213). Note: nearly all actives have a fitted effect of over 50% in size. An outline of the steps:
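Same-well viability: cells pre-incubated 5 h, dosed with compound plus 300 nM L165041, kept 17 h at 37 C, FRET substrate 2 h RT, then CellTiter-Glo 30 min RT and luminescence.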

Bile acid receptor (Homo sapiens), sequence (Q96RI1 whole entry, looked up): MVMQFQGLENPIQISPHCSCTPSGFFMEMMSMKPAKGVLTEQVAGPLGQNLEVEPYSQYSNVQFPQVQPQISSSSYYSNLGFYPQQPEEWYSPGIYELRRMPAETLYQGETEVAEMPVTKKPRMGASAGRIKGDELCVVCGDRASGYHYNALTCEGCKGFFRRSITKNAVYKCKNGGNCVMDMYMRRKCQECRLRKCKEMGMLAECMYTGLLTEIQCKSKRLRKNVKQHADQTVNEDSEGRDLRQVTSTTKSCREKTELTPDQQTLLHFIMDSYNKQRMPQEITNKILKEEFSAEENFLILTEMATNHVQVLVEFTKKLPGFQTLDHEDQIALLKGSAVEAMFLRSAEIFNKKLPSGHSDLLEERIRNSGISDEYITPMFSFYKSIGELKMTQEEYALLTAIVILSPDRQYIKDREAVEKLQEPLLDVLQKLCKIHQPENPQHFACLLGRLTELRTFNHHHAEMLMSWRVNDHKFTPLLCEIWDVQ
Peroxisome proliferator-activated receptor delta (Homo sapiens), sequence (Q03181 whole entry, looked up): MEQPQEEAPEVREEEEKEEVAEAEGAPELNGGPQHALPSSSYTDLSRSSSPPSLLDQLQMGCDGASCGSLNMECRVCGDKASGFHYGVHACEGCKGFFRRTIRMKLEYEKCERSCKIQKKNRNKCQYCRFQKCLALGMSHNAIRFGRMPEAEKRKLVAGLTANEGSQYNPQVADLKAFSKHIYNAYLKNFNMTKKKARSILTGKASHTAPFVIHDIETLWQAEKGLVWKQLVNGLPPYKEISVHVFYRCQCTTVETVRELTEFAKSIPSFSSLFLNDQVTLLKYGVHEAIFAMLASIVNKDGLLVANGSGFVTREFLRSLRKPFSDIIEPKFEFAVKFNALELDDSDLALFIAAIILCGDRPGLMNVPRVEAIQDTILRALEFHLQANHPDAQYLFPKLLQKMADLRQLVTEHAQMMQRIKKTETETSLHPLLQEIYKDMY
Aryl hydrocarbon receptor (Homo sapiens), sequence (P35869 whole entry, looked up): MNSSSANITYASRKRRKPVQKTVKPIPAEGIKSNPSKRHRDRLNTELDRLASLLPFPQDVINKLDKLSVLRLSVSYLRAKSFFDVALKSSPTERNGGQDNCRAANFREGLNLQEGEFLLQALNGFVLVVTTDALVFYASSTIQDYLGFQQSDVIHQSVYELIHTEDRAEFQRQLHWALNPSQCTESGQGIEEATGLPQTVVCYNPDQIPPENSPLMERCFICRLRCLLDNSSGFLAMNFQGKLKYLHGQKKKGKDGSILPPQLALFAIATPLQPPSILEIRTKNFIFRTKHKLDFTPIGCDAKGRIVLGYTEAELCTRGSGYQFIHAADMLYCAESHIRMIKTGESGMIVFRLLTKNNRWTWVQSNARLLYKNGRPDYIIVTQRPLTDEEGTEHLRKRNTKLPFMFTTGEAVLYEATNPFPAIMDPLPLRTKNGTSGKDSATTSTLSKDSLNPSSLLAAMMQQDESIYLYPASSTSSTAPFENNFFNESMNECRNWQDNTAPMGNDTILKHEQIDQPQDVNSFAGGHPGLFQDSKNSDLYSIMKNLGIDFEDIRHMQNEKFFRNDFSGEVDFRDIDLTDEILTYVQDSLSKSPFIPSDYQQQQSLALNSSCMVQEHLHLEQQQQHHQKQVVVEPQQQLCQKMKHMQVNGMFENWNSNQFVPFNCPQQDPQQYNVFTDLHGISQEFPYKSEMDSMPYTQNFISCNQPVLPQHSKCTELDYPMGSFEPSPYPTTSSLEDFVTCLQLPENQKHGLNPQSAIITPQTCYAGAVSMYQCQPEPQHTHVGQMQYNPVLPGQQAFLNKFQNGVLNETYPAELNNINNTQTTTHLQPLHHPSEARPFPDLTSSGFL
Peroxisome proliferator-activated receptor gamma (Homo sapiens), sequence (P37231 whole entry, looked up): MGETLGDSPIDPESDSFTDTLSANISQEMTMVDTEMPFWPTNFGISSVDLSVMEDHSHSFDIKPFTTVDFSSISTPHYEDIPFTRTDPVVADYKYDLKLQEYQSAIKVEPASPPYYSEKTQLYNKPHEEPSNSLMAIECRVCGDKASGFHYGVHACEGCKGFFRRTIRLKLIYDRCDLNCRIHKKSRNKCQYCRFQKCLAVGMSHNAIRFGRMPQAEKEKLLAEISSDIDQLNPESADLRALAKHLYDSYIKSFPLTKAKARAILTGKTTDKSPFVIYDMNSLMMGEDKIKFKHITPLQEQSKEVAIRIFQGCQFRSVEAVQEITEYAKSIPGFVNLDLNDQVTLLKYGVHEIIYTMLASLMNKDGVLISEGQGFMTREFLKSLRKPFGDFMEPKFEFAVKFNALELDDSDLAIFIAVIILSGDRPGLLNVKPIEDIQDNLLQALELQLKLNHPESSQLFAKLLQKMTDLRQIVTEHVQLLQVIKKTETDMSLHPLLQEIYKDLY
Vitamin D3 receptor (Homo sapiens), sequence (P11473 whole entry, looked up): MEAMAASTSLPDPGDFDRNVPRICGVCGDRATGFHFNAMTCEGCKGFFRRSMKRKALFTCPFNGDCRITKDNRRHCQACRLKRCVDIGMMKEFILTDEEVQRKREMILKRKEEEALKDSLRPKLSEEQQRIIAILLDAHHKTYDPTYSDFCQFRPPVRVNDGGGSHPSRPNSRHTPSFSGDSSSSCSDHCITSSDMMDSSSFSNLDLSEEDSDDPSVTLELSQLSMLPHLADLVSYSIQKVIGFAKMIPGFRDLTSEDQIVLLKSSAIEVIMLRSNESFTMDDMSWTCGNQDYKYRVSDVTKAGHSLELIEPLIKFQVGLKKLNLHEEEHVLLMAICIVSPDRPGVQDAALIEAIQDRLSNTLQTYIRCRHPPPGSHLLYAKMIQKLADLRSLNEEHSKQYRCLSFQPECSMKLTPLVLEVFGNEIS

In the case of `O=C1O[C@@H]2[C@@H](O)[C@H](O)O[C@@H]2[C@H]1O`, the Potency result in assay [1], in assay [2], in assay [3], in [5], in assay [10] and in assay [11] was “inactive” in each case. The Potency entry in [12] is “inactive”. The result in assay [4], in [6], in assay [7], in [8], in assay [9] and in [13] was inactive. Also, in assay [14], the compound was called inactive.

As for `CCCCCCOC(=O)CC`, the Potency entry in [1], in [2], in assay [3], in [5], in [10] and in assay [11] was “inactive” each time. The Potency entry in assay [12] was “inactive”. Further, the compound was classed as inactive in assay [4], in [6], in assay [7], in assay [15], in assay [9] and in [16]. The compound was classed as inactive in [13], in [17] and in assay [14].

With `CCOc1cc(NC(C)=O)ccc1C(=O)OC`, the Potency entry in [1], in assay [2], in [3], in assay [5], in assay [18] and in [10] was “inactive” each time. In addition, the Potency result in assay [12] was “inactive”. Further, the result in assay [4], in assay [7], in assay [8], in assay [15], in assay [9] and in assay [16] was inactive. Further, the compound was classed as inactive in assay [19] and in [13].

For `Nc1ncnc(Nc2ccccc2)n1`, the Potency entry in assay [1], in assay [2], in assay [3], in assay [5] and in assay [11] was “inactive” throughout. The outcome in [4], in assay [6], in assay [7], in [9], in assay [16] and in assay [20] was inactive. The result in assay [19], in [13] and in assay [14] was inactive.

Turning to `O=C1c2ccccc2C(=O)C1c1ccccc1`, the Potency result in assay [1], in assay [2], in assay [3], in assay [5], in assay [18] and in assay [10] was “inactive” throughout. Further, the Potency result in [11] and in assay [12] was “inactive” throughout. Besides, the compound was classed as inactive in assay [4], in assay [7], in [8], in assay [9], in [16] and in [20]. The compound was called inactive in assay [19] and in assay [13].

Consider `CCCCCCCCC(=O)Cl`, for which the Potency entry in assay [1], in assay [2], in assay [3], in [10], in [11] and in assay [12] was “inactive” each time. Besides, the outcome in assay [4], in [6], in [7], in [8], in assay [15] and in assay [9] was inactive. For the same compound, the outcome in assay [16], in assay [20], in assay [19], in assay [13] and in assay [17] was inactive.

In the case of `COc1ccc(Br)c(C)c1`, the Potency result in assay [1], in assay [2], in assay [3], in assay [18], in assay [10] and in [11] was “inactive” in each case. The Potency entry in assay [12] is “inactive”. Besides, the compound was called inactive in assay [4], in assay [6], in [7], in assay [8], in assay [15] and in assay [9]. The compound was called inactive in assay [19] and in [13].

For `CCCCCCCCC1CCC(=O)O1` (configuration not stated), the Potency entry in assay [1], in assay [2], in assay [3], in assay [10], in assay [11] and in [12] was “inactive” in each case. Further, the outcome in assay [4], in assay [6], in assay [7], in assay [8], in [15] and in assay [9] was inactive. Besides, the compound was classed as inactive in assay [16], in assay [20], in [19], in assay [13] and in [17].

Take `CC(=O)NCc1c(I)c(NC(C)=O)c(I)c(C(=O)O)c1I`: the Potency result in [1], in [2], in assay [3] and in [11] was “inactive” each time. For the same compound, the compound was classed as inactive in assay [4], in [6], in [7], in assay [8], in assay [15] and in [9]. Moreover, the call in assay [13] and in assay [17] was inactive.

Consider `CC(=O)Nc1cccc(C)c1`, for which the Potency entry in assay [1], in assay [2], in [3], in assay [18] and in assay [11] was “inactive” throughout. Also, the call in [4], in [6], in assay [7], in assay [8], in assay [15] and in [9] was inactive. Moreover, the compound was classed as inactive in assay [16], in [20], in [13] and in assay [14].

In the case of `COc1ccc(-c2cc(=O)c3c(O)cc(O[C@@H]4O[C@H](CO[C@@H]5O[C@@H](C)[C@H](O)[C@@H](O)[C@H]5O)[C@@H](O)[C@H](O)[C@H]4O)cc3o2)cc1O`, the Potency entry in [1], in assay [3] and in assay [11] was “inactive” throughout. Besides, in [2], the Potency is 29.8 µM (active). In addition, the compound was called inactive in assay [4], in [6], in assay [7], in assay [8], in assay [15] and in assay [9]. For the same compound, the outcome in [16], in assay [19], in assay [13], in assay [17] and in assay [14] was inactive.

For `OCCC(F)(F)C(F)(F)C(F)(F)C(F)(F)C(F)(F)C(F)(F)C(F)(F)C(F)(F)F`, the Potency entry in [1], in assay [2], in [3], in [18] and in assay [11] was “inactive” each time. Besides, the compound was classed as inactive in assay [6], in [7], in [8], in [15], in assay [9] and in assay [20]. Besides, the compound was called inactive in assay [13], in assay [17] and in assay [14].

With `CCCCOCCOC(=O)COc1nc(Cl)c(Cl)cc1Cl`, the Potency result in [1], in assay [2], in [3], in [10], in assay [11] and in [12] was “inactive” in each case. The call in assay [4], in assay [6], in assay [7], in assay [8], in [15] and in assay [9] was inactive. The compound was classed as inactive in [16], in [20], in assay [19], in [13] and in assay [17].
